A selection: hits, their analogues and other compounds. The true share with any hit is near 8%.
MCF10A rereplic: inducers of DNA re-replication in MCF 10A breast cells; AID 624296; MCF 10A DNA re-replication, Hoechst nuclear intensity, 48 h; 350,000 tested, 2.9% active; Potency, µM (top dose mostly 46.1 µM), usual class: activators; further: nearly all actives have a fitted effect of over 50% in size
KB-V1 MDR tox: kills drug-selected multidrug resistant KB-V1 cells; 400,000 tested, 3.4% active; Potency, µM (titrated, usually from 46.1 µM), usual class: cytotoxic; KB-V1 MDR cells viability, CellTiter-Glo, 72 h; AID 1347076; further: nearly all actives have a fitted effect of over 60% in size
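Cytotoxicity via CellTiter-Glo luminescence after 72 h compound exposure at 37 degrees C. Cells: drug-selected KB-V1 line, DMEM phenol-red free plus 10% FBS. Compounds tested at multiple concentrations; normalized data fitted to concentration-effect curves.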
HT1080 IDH1KD tx: kills HT-1080 cells with IDH1 knockdown | HT-1080 IDH1 knockdown viability, ATP luminescence, 48 h | 360,000 tested, 2% active | Potency, µM (highest dose often 46.1 µM), actives largely listed as cytotoxic
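Assay cells: HT-1080 with IDH1 knockdown, 750 per well, RPMI/5% FBS. Exposure: 48 h at 37 °C following 2 h pre-incubation. Read: CellTiter-Glo luminescence; fitted concentration-response, curve class assigned.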
KB-3-1 tox: kills parental KB-3-1 adenocarcinoma cells; KB-3-1 viability, CellTiter-Glo ATP luminescence, 72 h; Potency, µM (series often up to 46.1 µM), most hits filed as cytotoxic; 400,000 tested, 1.4% active; further: nearly all actives have a fitted effect of over 60% in size
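72 h, 37 °C compound treatment of KB-3-1 parental cells; CellTiter-Glo added, 10 min, luminescence read. Data corrected against DMSO-only plates and normalized before curve fitting.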
SW480 rerep: inducers of DNA re-replication in SW480 colon cancer cells; SW480 DNA re-replication, Hoechst DNA content imaging, 48 h; 340,000 tested, 1.8% active; Potency, µM (series often up to 46.1 µM), most hits filed as activators; further: nearly all actives have a fitted effect of over 55% in size
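SW480 cells exposed to compounds for 48 hr at 37 C, 5% CO2, then Hoechst-stained 40 min. Nuclear DNA content imaged by fluorescence scanning (405 nm excitation, 500-530 nm emission); re-replication scored as increased high-intensity nuclei.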
HT1080NT lethal: kills 2HG-producing HT-1080-NT fibrosarcoma cells | HT-1080-NT fibrosarcoma viability, CellTiter-Glo ATP luminescence, 48 h | Potency, µM (top dose mostly 46.1 µM), usual class: cytotoxic | 360,000 tested, 1.6% active | AID 686970;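 further: NT is the 2HG producing partner of a matched IDH1 knockdown line; nearly all actives have a fitted effect of over 55% in size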
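Compounds were tested in concentration-response format on HT-1080-NT cells for 48 hours at 37 degrees C. Cell viability came from CellTiter-Glo luminescence; curves were classified by r2, response magnitude and activity.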
A number is an active result; – = inactive; ? = inconclusive; · = no result given. The call rests on the fitted dose curve; in most records, active means well fitted curve in the direction sought with a large enough effect; inconclusive means small, poorly fitted or top-dose-only effect, or another doubt; inactive means no such curve, though single readings can be large; an effect the other way counts as inactive or inconclusive.

SMILES	MCF10A rereplic	KB-V1 MDR tox	HT1080 IDH1KD tx	KB-3-1 tox	SW480 rerep	HT1080NT lethal
COC(=O)CCC(=O)OC	?	–	–	–	4.6µM	–
Oc1c(C(Nc2ccccn2)c2ccccn2)ccc2cccnc12 (stereo not drawn)	?	5.8µM	8.2µM	15µM	?	?
CCN(CC(=O)Nc1ccccc1OC)C(=O)COc1ccc(C#N)cc1	–	–	–	–	–	–
COc1cc(C2C(C#N)=C(N)N(Nc3ccccc3)C3=C2C(=O)CC(C)(C)C3)ccc1OCc1ccccc1 (stereo not drawn)	?	–	?	?	26µM	?
COc1cccc(OC)c1C(=O)Nc1cccc(-c2nc3cc(C)cc(C)c3o2)c1	·	?	·	–	·	·
Cc1ccc(NC(=O)COc2ccc(/C=C3/SC(=Nc4ccccc4)N(Cc4cccnc4)C3=O)cc2)cc1	?	16µM	–	?	?	–
CC/C=C1/N=C2C(=O)N(C)C(=O)N=C2N(C)N1	·	–	·	18.4µM	·	·

Assay outcomes deposited in PubChem BioAssay by National Center for Advancing Translational Sciences (NCATS).
